Source: PubChem BioAssay (NCI)
Compounds without any hit were thinned out: in the full panel of roughly 83,000, 20% have a hit.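 A percent growth of 40 corresponds to 60% growth inhibition; 0 means no net growth; -100 means all cells died. Active threshold: below 10.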 Values without a mark were called inactive. Activity calls are given as the source filed them.

Legend:
Experiment in all cases: NCI-60 one-dose screen, 48 h (100 = growth as untreated, 0 = no growth, -100 = all killed)
Settings in all cases: 10 µM unless noted
[1] = system: HCT-15 colon
[2] = system: HT29 colon
[3] = system: SNB-75 CNS
[4] = system: SNB-19 CNS
[5] = system: U251 CNS
[6] = system: PC-3 prostate
[7] = system: SK-MEL-5 melanoma
[8] = system: UACC-62 melanoma
[9] = system: LOX IMVI melanoma
[10] = system: SK-MEL-28 melanoma
[11] = system: SK-MEL-2 melanoma
[12] = system: EKVX NSCLC
[13] = system: SN12C renal
[14] = system: UO-31 renal
[15] = system: TK-10 renal
[16] = system: ACHN renal
[17] = system: CAKI-1 renal
[18] = system: A498 renal
[19] = system: CCRF-CEM leukemia
[20] = system: MOLT-4 leukemia

SMILES | growth [1] | growth [2] | growth [3] | growth [4] | growth [5] | growth [6] | growth [7] | growth [8] | growth [9] | growth [10] | growth [11] | growth [12] | growth [13] | growth [14] | growth [15] | growth [16] | growth [17] | growth [18] | growth [19] | growth [20]
O=c1[nH]c2c(s1)CCCC2CN1CCCCC1 (configuration not stated) | 107% | 95.2% | 83.8% | 110% | 102% | 91.9% | 99.8% | 113% | 95.5% | 99.3% | 97.2% | 105% | 103% | 89.3% | 93% | 97.6% | 99% | 95.8% | 109% | 
Cc1c2c(cc[n+]1Cc1ccccc1)c1ccc(OCC3CCCCC3)cc1n2CC1CCCCC1 | -81.7% (active) | -79% (active) | -87.3% (active) | -90.7% (active) | -92.5% (active) | -75.8% (active) | -100% (active) | -94% (active) | -95.6% (active) | -95.8% (active) | -86.5% (active) | -75.5% (active) | -91.9% (active) | -93.1% (active) | -93.6% (active) | -100% (active) | -92.5% (active) | -97.4% (active) | -36.2% (active) | -64.5% (active)
COc1ccccc1/C=C1\COc2ccc(-c3ccccc3)cc2C1=O | 22.7% | 5.36% (active) | 42.2% | 69.1% | 17.3% | 27.2% | 27.5% | 40.6% | 18.7% | 57.3% | 44.7% | 94% | 54% | 49.3% | 52% | 60.8% | 86.4% | 42.8% | -25.3% (active) | -18% (active)
C[C@]12CCc3nc(Nc4cccc(O)c4)sc3C1=CC[C@@H]1[C@@H]2CC[C@]2(C)/C(=N\NC(N)=S)CC[C@@H]12 | -29% (active) | 3.21% (active) | 1.36% (active) | 57.9% | 11.9% | 20.1% | 36.7% | 73.1% | -73.8% (active) | 9.46% (active) | 40.8% | 65.9% | 30.7% | -37.1% (active) | 20.1% | -54.1% (active) | 36.4% | 97.5% | 1.64% (active) | 5.41% (active)
c1ccc(CCSc2ncnc3nc[nH]c23)cc1 | 98.2% | 90.6% | 98.7% | 84.8% | 91.1% | 82.8% | 85.1% | 76.9% | 80.5% | 103% | 53.6% | 73.4% | 86.5% | 84.4% | 122% | 90.7% | 86.7% | 86.3% | 92.6% | 92.4%
COc1cc(/C=C2\C(=O)N(Cc3ccc(Cl)cc3)c3ccccc32)cc(OC)c1OC | -37.7% (active) | 8.97% (active) | 12.5% | 50.3% | 3.6% (active) | 38.6% | 41.6% | 22.2% | -57.1% (active) | -42.6% (active) | 90.2% | 88.8% | 24.9% | 26.6% | 20.5% | 40.6% | 24.6% | 26.2% | -3.04% (active) | 8.46% (active)
Clc1cc(Cl)cc(N2N=C(c3cccc(Nc4ccncc4)c3)CC2c2ccc(Br)cc2)c1 (configuration not stated) | -66.5% (active) | -12.2% (active) | 78.3% | 85.8% | -29.8% (active) | 33.3% | 79% | 102% | -88.4% (active) | -21.8% (active) | 99.2% | 67.8% | 58.3% | 52.1% | 71.4% | 46.3% | 48.2% | 88.8% | -12.9% (active) | 3.97% (active)
COc1cc(NCC(C)(O)CN(CC(C)C)CC(C)C)c2nc(C)ccc2c1 (configuration not stated) | 67.7% | 82% | 81.4% | 87.9% | 94.9% | 64.5% | 86.4% | 68.3% | 86.7% | 99.3% | 96.8% | 91.5% | 81% | 54.5% | 119% | 79% | 67.7% | 56.5% | 85.4% | 80.7%
COc1cc(NCC(O)CN(CC(C)C)C2CCCC2)c2ncccc2c1 (configuration not stated) | 84.2% | 78.3% | 103% | 101% | 79.9% | 68.8% | 93.1% | 98.9% | 82.7% | 103% | 98.3% | 83.2% | 86.4% | 71.7% | 110% | 80.2% | 94.6% | 71.5% | 114% | 
COc1cccc2c1C(=O)c1c(O)c3c(c(O)c1C2=O)C[C@@](O)(C(=O)CO)C[C@@H]3O[C@H]1C[C@H](N)[C@@H](O)[C@H](C)O1 | 40.5% | -14.8% (active) | -66.2% (active) | 10% | 3.07% (active) | -0.191% (active) | -83.1% (active) | -64.4% (active) | 0.955% (active) | -34.7% (active) | -72.9% (active) | 3.85% (active) | 10% | 11.8% | 6.82% (active) | -36.9% (active) | 25.1% | -67.3% (active) | -20.5% (active) | -0.0958% (active)
O=C(NCCN1CCOCC1)OCc1nc2nc(Cl)nc(N3CCOCC3)c2[nH]1 | 16.4% | 122% | 1.3% (active) | 36.2% | 19.7% | 24% | -29.7% (active) | 35.1% | 16.5% | 61.9% | 18.9% | 95.2% | 29.2% | 39.6% | 71% | 33.1% | 25.2% | -8.24% (active) | 5.93% (active) | 19%
O=C1Nc2c(ccc(Cl)c2Cl)/C1=C/c1ccccn1 | 70.9% | 78.5% | 84.6% | 84.5% | 85% | 75.2% | 83.1% | 70.5% | 43.9% | 105% | 104% | 62.3% | 97% | 73.3% | 120% | 72.6% | -1.32% (active) | 110% | 23.2% | 
CCN(CC)CCCC(Nc1c2ccc(Cl)cc2nc2ccc(OC)cc12)c1ccc(Cl)cc1 (configuration not stated) | -54.7% (active) | -49.6% (active) | 16.7% | 6.15% (active) | -85.9% (active) | 33.6% | -93.7% (active) | -70.6% (active) | -83.3% (active) | -88.7% (active) | -78.7% (active) | 53.1% | 36.3% | 28.2% | -60.4% (active) | -33.7% (active) | -36.9% (active) | 38.2% | -7.24% (active) | -20.9% (active)
CC[N+](CC)(CCCC(C)[N+]1(Cc2ccccc2)C(C)=CC=C1C)Cc1ccccc1 (configuration not stated) | 98.5% | 44.1% | 87.6% | 92.6% | 106% | 73.3% | 68.7% | 73% | 90.7% | 78.8% | 102% | 78.1% | 85.1% | 91.2% | 93.8% | 100% | 101% | 87.5% | 74.1% | 84%
CCN(CC)CCCC(C)Nc1c2c(nc3ccc(OC)cc13)CCCC2 (configuration not stated) | 100% | 79.4% | 72.8% | 100% | 105% | 98.6% | 105% | 103% | 87.5% | 101% | 128% | 91.2% | 84.4% | 76.6% | 111% | 96.4% | 93.7% | 73.5% | 95.5% | 94.7%
CC(=O)Nc1ccc(C(=O)Nc2cc(-c3ccccc3)ccc2N)cc1 | 85.7% | 50.7% | 60.4% | 91.7% | 78.1% | 64.7% | 68.3% | 39.5% | 71.3% | 56.6% | 73.8% | 71.4% | 84.2% | 48.7% | 59.5% | 54.8% | 47.5% | 83.9% | 80.1% | 64.8%
